Compound activity: PubChem, National Center for Advancing Translational Sciences (NCATS)
This excerpt belongs to a sample that is enriched for hits.
FBPA Giardia inh – Giardia lamblia aldolase inhibition | A8B2U2 | Potency, µM (top dose mostly 59.6 µM), inactives show at the highest dose activity, negative = inhibition, actives largely listed as inhibitors | purified Giardia FBPA | 0.71% of 290,000 active | AID 2451; note: potency is the fitted concentration of half-maximal effect; % is set by controls: 0 for no effect and ±100 for the full control effect; nearly all actives have a fitted effect of over 55% in size
Target sequence (A8B2U2 whole entry, looked up): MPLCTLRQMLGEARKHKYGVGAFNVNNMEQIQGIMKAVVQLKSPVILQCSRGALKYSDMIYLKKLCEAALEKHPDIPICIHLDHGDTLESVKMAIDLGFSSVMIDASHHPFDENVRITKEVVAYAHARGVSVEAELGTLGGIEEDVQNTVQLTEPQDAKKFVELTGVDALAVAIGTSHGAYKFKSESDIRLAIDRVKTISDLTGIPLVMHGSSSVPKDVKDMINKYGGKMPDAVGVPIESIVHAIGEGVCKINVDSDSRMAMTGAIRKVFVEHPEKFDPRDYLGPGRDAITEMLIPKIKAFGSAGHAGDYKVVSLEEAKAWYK
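40 nM FBPA preincubated 10 min at RT with compound (up to 57.5 uM final), then substrate plus GAPDH/TPI/NAD/arsenate coupling and diaphorase/resazurin added. Fluorescence read after 20 min at RT, 525/598 nm.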
LmPK inh – inhibitors of Leishmania mexicana pyruvate kinase. AID 1721. 0.37% of 290,000 active. Q27686. Potency, µM (highest dose often 57.5 µM), inactives show at the highest dose activity change, negative = inhibition, actives largely listed as inhibitors. purified LmPK, Kinase-Glo ATP luminescence, 1 h; note: potency is the fitted concentration of half-maximal effect; % is set by controls: 0 for no effect and ±100 for the full control effect
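In 50 mM imidazole pH 7.2 with 7 mM MgCl2, LmPK (0.1 nM) turned over PEP (0.5 mM) and ADP (0.1 mM) for 1 h at room temperature. Luciferase read-out of ATP.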
Tb PYK inh – blocks Trypanosoma brucei pyruvate kinase; Q57TT1; 0.12% of 410,000 active; TbPYK enzyme, Kinase-Glo Plus ATP luminescence, 45 min; Potency, µM (highest dose often 76.8 µM), for the others: at the top dose activity, negative = inhibition, hits mostly inhibitors; note: potency is the fitted concentration of half-maximal effect; % is set by controls: 0 for no effect and ±100 for the full control effect; nearly all actives have a fitted effect of over 50% in size
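T. brucei PYK with substrate was exposed to pin-transferred compounds across a concentration series, then started with 130 uM ADP (final). After 45 min at room temperature, Kinase-Glo Plus luminescence was read, normalized and curve-fitted.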
Shiga toxin inh – Shiga toxin inhibition; Vero cells, Shiga toxin protein synthesis inhibition reporter; inhibition, % at 38.7 µM; 9.2% of 290,000 active; in the data active = inhibition mostly above about 28%, no sharp cut-off; inactive = mostly below about 43%; note: 0% is about no effect
RE007 growth inh – less growth of the S. pombe RE007 Vpr strain; S. pombe RE007 Vpr strain, BacTiter-Glo ATP luminescence, 24 h; Potency, µM (top dose mostly 92.2 µM), inactives show at the highest dose activity change, negative = less growth, actives largely listed as inhibitors; AID 651644; 0.21% of 360,000 active; active = well fitted falling curve with a large enough effect; inconclusive = small, poorly fitted or top-dose-only effect; inactive = no such curve, though single readings can be large or run the other way; note: potency is the fitted concentration of half-maximal effect; % is set by controls: 0 for no effect and ±100 for the full control effect; nearly all actives have a fitted effect of over 50% in size
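Fission yeast strain RE007, carrying one chromosomally integrated HIV-1 vpr copy, was seeded at OD 0.01 in PMG+AL medium with 23 nL pinned compound. After 24 h at 30 °C and 99% humidity, viability was read by BacTiter-Glo luminescence.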
CHX counter – affects cycloheximide protein synthesis inhibition readout, counter-screen | cell reporter, cycloheximide protein synthesis inhibition counterscreen | max response, % | 12% of 300,000 active | AID 2314; in the data active = max response mostly above about 13%, no sharp cut-off; inactive = mostly below about 14%; note: read at 38.3 µM for the half of the compounds with a filed dose; 0% is about no effect
* hit, by the source's call; ? = inconclusive; / = no result shown; [ ] = dose if it differs, or a comment. Unless noted, calls come from the whole dose curve; as a rule, active = well fitted curve in the direction sought with a large enough effect; inconclusive = small, poorly fitted or top-dose-only effect, or another doubt; inactive = no such curve, though single readings can be large; an effect the other way counts as inactive or inconclusive.

SMILES	FBPA Giardia inh	LmPK inh	Tb PYK inh	Shiga toxin inh	RE007 growth inh	CHX counter
COc1ccc(C2=COc3ccccc3C(=O)N2)cc1	9%	7%	-5%	56*	-24%	21*
Cc1cc2nc(-c3cccnc3SCC(=O)NCc3ccco3)[nH]c2cc1C	?	?	-2%	42	-25%	21*
C[C@H]1[C@H](NC(=O)/C(=N/OC(C)(C)C(=O)O)c2csc(N)n2)C(=O)N1S(=O)(=O)O (stereo in doubt)	-9%[21.7 µM]	/	0%[33.2 µM]	/	/	/
O=C(c1cc2cc(Cl)ccc2o1)N1CCCC1	5%	-3%	6%	89*	-8%	49*
CN(C)c1ccc(/C=C(\C#N)c2nc3ccccc3c(=O)[nH]2)cc1	/	/	-3%	/	/	/
COc1ccc(C2=NS(=O)(=O)N(C)C(C(=O)Nc3ccc(C(C)=O)cc3)=C2)cc1OC	0%	5%	-2%	-5	12%	-4
O=C(COC(=O)c1cccc(S(=O)(=O)N2CCOCC2)c1)Nc1nc(-c2ccccc2Cl)cs1	/	-3%	-4%	93*	7%	28*
CC(=O)C(Sc1nn(C)c(=S)s1)C(=O)Nc1ccccc1 (configuration not stated)	?	14%	32µM*	113*	?	51*
CC(=O)Nc1ccc(-c2csc(Nc3ccc(Cl)cn3)n2)cc1	-4%	-4%	4%	23	6%	38*
COc1ccc(NC(=O)Nc2ccc(C(C)C)cc2)cc1	-10%	0%	3%	58*	-18%	19*
Cc1cc(C(=O)OCC(=O)N2CCc3ccccc32)c(C)o1	3%	0%	4%	37	11%	25*
Cc1cc(OCc2cc(C(=O)N3CCN(C)C(=O)[C@@H]3C)no2)cc(C)c1Cl	/	3%	-1%	9	0%	9
COc1cccc(NC2=CC(c3ccc(C(C)C)cc3)N(c3cccc(OC)c3)C2=O)c1 (configuration not stated)	/	/	1%	/	/	/
CSC1=N/C(=C\c2cccnc2)C(=O)N1c1ccccc1	1%	1%	2%	24	4%	27*
COC(=O)N1C(=O)[C@@](Cc2ccccc2)(c2ccccc2)N1C(=O)OC	-3%	-4%	-17%	9	-2%	12*
Cc1ccc2c(=O)cc(C(=O)Nc3c(C(=O)c4ccccc4)oc4ccccc34)oc2c1	/	/	2%	/	/	/
CCN(CC)c1ccc(-c2sc(Nc3ccccc3)n[n+]2-c2ccc(F)cc2)cc1	2%	-10%	-9%	26*	-7%	18*
CC(=O)O[C@@H]1[C@H]2[C@@H](C[C@@H](C)[C@@H]3CCC(=O)[C@@]13C)OC(=O)[C@@H]2C	3%	2%	-1%	-11	18%	18*
O=C(NCCCO)c1ccc(CSc2nc3ccccc3[nH]2)cc1	1%	-5%	-8%	31	-9%	11*
O=[N+]([O-])c1ccccc1Oc1cnc2ccccc2n1	-16%	0%	-2%	-3	0%	2
COC(=O)C1(C(=O)OC)C/C=C\Cc2ccccc2[C@@H]1C[N+](=O)[O-]	-1%	/	/	/	/	/
CCCCOc1ccc(C(=O)NCC(=O)OCCCOC(=O)CNC(=O)c2ccc(OCCCC)cc2)cc1	/	/	-13%	/	10%	/
COC(=O)c1sccc1N/N=C/c1cccc(Oc2ccccc2)c1	-2%	-25%	-8%	38*	-6%	40*
COc1cccc(C=NNc2ccc([N+](=O)[O-])cn2)c1OC	/	/	-14%	/	-4%	/
Cc1ccnc2nc(C(=O)OCC(=O)N(CC(C)C)C3CCS(=O)(=O)C3)nn12 (configuration not stated)	/	/	3%	/	0%	/
SMILES	FBPA Giardia inh	LmPK inh	Tb PYK inh	Shiga toxin inh	RE007 growth inh	CHX counter
CC(=O)c1sc2c(c1C)c(=O)n(-c1ccc(Cl)cc1)c(=O)n2Cc1cc(=O)n2cc(Cl)ccc2n1	/	/	-11%	/	/	/
CCCCN(C)CCCNC(=O)c1cccc(N2CCCC2=O)c1	-3%	2%	2%	-11	4%	3
Cc1n[nH]c(C)c1CCNC(=O)C1CCC(=O)N(CCc2cccc(F)c2)C1 (configuration not stated)	/	-8%	-2%	-2	8%	-2
Cc1ccc(C(=O)NCCc2cccs2)cc1	1%	?	-3%	-13	5%	1
CCc1nc2sc3c(c2c(=O)o1)CCCC3	-19%	0%	-10%	14	6%	8
CN(C)S(=O)(=O)c1cccc(NC(=S)NC(=O)C2CCCCC2)c1	-2%	1%	1%	67*	-5%	41*
Cc1occc1C(=O)N/N=C/c1ccc(Br)s1	-3%	25µM*	-1%	63*	?	42*
Cc1ccc(/C=C/C(=O)Nc2ccc(S(N)(=O)=O)cc2)o1	-18%	-16%	?	-8	-4%	6
CCOC(=O)O[C@]1(C(=O)OCCl)CC[C@@H]2[C@H]3CCC4=CC(=O)C=C[C@]4(C)[C@@H]3[C@@H](O)C[C@@]21C	/	/	-4%	/	/	/
COCCCNC(=O)/C=C/c1ccc(Cl)cc1	1%	8%	-9%	50*	10%	21*
COc1ccc([C@H]2C[C@@H](O)[C@H](n3cc(COC(=O)c4ccccc4)nn3)CN2C(=O)c2cccs2)cc1	/	/	3%	/	-18%	/
CCCCSc1nnc(-c2ccc(OC)cc2)n1C	-2%	3%	0%	60*	-14%	65*
COc1ccc2[nH]cc(C(=O)CN3CCN(C4CCCCC4)CC3)c2c1	5%	-8%	1%	-18	1%	-6
C=CCn1c(Cc2nc3ccc(Cl)cc3[nH]2)n[nH]c1=S	9%	21%	?	-10	10%	4
O=C(CNC(=O)c1ccc(S(=O)(=O)N2CCCC2)cc1)N/N=C/c1ccco1	6%	4%	-4%	-1	-3%	-2
COc1cccc(/C=C/c2nc(C#N)c(NCC(C)C)o2)c1	0%	-1%	-12%	85*	5%	29*
O=C(/C=C/c1ccc(-c2ccccc2[N+](=O)[O-])o1)c1ccc(F)cc1	-21%	1%	-1%	64*	-21%	43*
COc1nc2c(c(-c3cc(Br)cs3)c1C#N)Cc1ccccc1-2	6%	10%	0%	-8	6%	-3
COc1ccc(C2=NN(C(=O)c3cccs3)C(c3ccccc3O)C2)cc1 (configuration not stated)	9%	-2%	-3%	87	7%	26*
Cc1ccc(-c2nnc(SCC(=O)NCc3ccccc3)o2)cc1	/	/	1%	/	/	/
Cc1noc(N)c1C(=O)Nc1ccc(C(C)(C)C)cc1	-12%	?	-9%	136*	-28%	40*
c1ccc(NC2=NCCCS2)cc1	4%	0%	-9%	-1	-11%	-1
COc1ccc2nc(/N=C\N(C)C)sc2c1	?	-12%	-11%	20	-8%	16
